The values that follow come from PubChem BioAssay (NCATS).

As usually defined, the viability is a read-out of living cells in per cent, often relative to untreated cells.

Inconclusive results are not listed. A number with no mark means an inactive call. Calls of active or inactive are those of the source. Calls follow the shape of the dose curve; as a rule, active = well fitted curve in the direction sought with a large enough effect; inconclusive = small, poorly fitted or top-dose-only effect, or another doubt; inactive = no such curve, though single readings can be large; an effect the other way counts as inactive or inconclusive.

The nature of assay [1]: Quantitative High-Throughput drug screen in 47 multiple myeloma cell lines against the NCATS MIPE library collection: KMS27_JCRB cell viability assay (AID 1918970). Also: nearly all actives have a fitted effect of over 30% in size. Put shortly:
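KMS27_JCRB myeloma cells, 500 per well, exposed 48 h at 37 C, 5% CO2 to MIPE 4.0 compounds. Viability from ATP by CellTiter-Glo luminescence, normalized to DMSO (100%) and medium-only (0%) wells.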

A short description of assay [2]: Quantitative High-Throughput drug screen in 47 multiple myeloma cell lines against the NCATS MIPE library collection: KMS20_JCRB cell viability assay (AID 1918973). Also: nearly all actives have a fitted effect of over 45% in size. A digest of the protocol:
(§1)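 Approved and investigational drugs from MIPE 4.0 were added by pin tool to 500 cells per well. After 48 hours at 37C, ATP-based CellTiter-Glo luminescence indicated remaining viability.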

A short description of assay [3]: Quantitative High-Throughput drug screen in 47 multiple myeloma cell lines against the NCATS MIPE library collection: KMS26_JCRB cell viability assay (AID 1918975). Also: nearly all actives have a fitted effect of over 45% in size. A digest of the protocol: (§2)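 We plated 500 myeloma cells per well, pinned in MIPE 4.0 compounds, and incubated for 48 hours at 37C. ATP was then quantified with CellTiter-Glo, with DMSO and media-only wells defining 100% and 0%.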

A short description of assay [4]: Quantitative High-Throughput drug screen in 47 multiple myeloma cell lines against the NCATS MIPE library collection: MOLP8_DSMZ cell viability assay (AID 1918977). Also: nearly all actives have a fitted effect of over 45% in size. A digest of the protocol: (§3)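 ATP-based CellTiter-Glo luminescence after 48 h drug exposure (37 °C, 5% CO2) of 500 myeloma cells per well. DMSO-only wells set 100% viability, media-only wells 0%; MIPE 4.0 library added by pin tool.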

Assay [5] is described as follows: Quantitative High-Throughput drug screen in 47 multiple myeloma cell lines against the NCATS MIPE library collection: OCIMY1_PLB cell viability assay (AID 1918979). Also: nearly all actives have a fitted effect of over 35% in size. Put shortly: as §3
Assay [6] is described as follows: Quantitative High-Throughput drug screen in 47 multiple myeloma cell lines against the NCATS MIPE library collection: MM1S_ATCC cell viability assay (AID 1918980). Also: nearly all actives have a fitted effect of over 45% in size. A digest of the protocol:
as §3

Assay [7] in a line: Quantitative High-Throughput drug screen in 47 multiple myeloma cell lines against the NCATS MIPE library collection: MM1R_ATCC cell viability assay (AID 1918981). Also: nearly all actives have a fitted effect of over 35% in size. A digest of the protocol:
as §3

A short description of assay [8]: Quantitative High-Throughput drug screen in 47 multiple myeloma cell lines against the NCATS MIPE library collection: LP1_DSMZ cell viability assay (AID 1918982). Also: nearly all actives have a fitted effect of over 35% in size. Put shortly: as §3
A short description of assay [9]: Quantitative High-Throughput drug screen in 47 multiple myeloma cell lines against the NCATS MIPE library collection: KMS28PE_JCRB cell viability assay (AID 1918983). Also: nearly all actives have a fitted effect of over 35% in size. A digest of the protocol: as §3
The nature of assay [10]: Quantitative High-Throughput drug screen in 47 multiple myeloma cell lines against the NCATS MIPE library collection: L363_DSMZ cell viability assay (AID 1918984). Also: nearly all actives have a fitted effect of over 40% in size. A digest of the protocol:
as §3

Assay [11] is described as follows: Quantitative High-Throughput drug screen in 47 multiple myeloma cell lines against the NCATS MIPE library collection: OCIMY7_PLB cell viability assay (AID 1918987). Also: nearly all actives have a fitted effect of over 65% in size. A digest of the protocol: as §3
Assay [12] can be described thus: Quantitative High-Throughput drug screen in 47 multiple myeloma cell lines against the NCATS MIPE library collection: OPM1_PLB cell viability assay (AID 1918989). Also: nearly all actives have a fitted effect of over 40% in size. Put shortly:
as §3

Assay [13] can be described thus: Quantitative High-Throughput drug screen in 47 multiple myeloma cell lines against the NCATS MIPE library collection: KMS12BM_JCRB cell viability assay (AID 1918971). Also: nearly all actives have a fitted effect of over 35% in size. Put shortly:
as §2

Assay [14] in a line: Quantitative High-Throughput drug screen in 47 multiple myeloma cell lines against the NCATS MIPE library collection: KMS12PE_JCRB cell viability assay (AID 1918972). Also: nearly all actives have a fitted effect of over 30% in size. A digest of the protocol: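 CellTiter-Glo ATP luminescence gave viability after 48 h compound treatment at 37C of 500 multiple myeloma cells per well. Normalisation used DMSO-only wells as 100% and media-only wells as 0% viability; primary qHTS of approved and investigational drugs.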

The nature of assay [15]: Quantitative High-Throughput drug screen in 47 multiple myeloma cell lines against the NCATS MIPE library collection: MMM1_PLB cell viability assay (AID 1918976). Also: nearly all actives have a fitted effect of over 35% in size. Put shortly:
as §3

The nature of assay [16]: Quantitative High-Throughput drug screen in 47 multiple myeloma cell lines against the NCATS MIPE library collection: NCIH929_DSMZ cell viability assay (AID 1918978). Also: nearly all actives have a fitted effect of over 35% in size. Put shortly:
as §3

Assay [17] can be described thus: Quantitative High-Throughput drug screen in 47 multiple myeloma cell lines against the NCATS MIPE library collection: KMS21BM_JCRB cell viability assay (AID 1918974). The note with it: ATP luminescence, 48 h; viability: at 45.8 µM (top of the series) unless noted. A digest of the protocol: as §1
A short description of assay [18]: Quantitative High-Throughput drug screen in 47 multiple myeloma cell lines against the NCATS MIPE library collection: KMS34_JCRB cell viability assay (AID 1918985). Also: nearly all actives have a fitted effect of over 40% in size. Put shortly:
as §3

A short description of assay [19]: Quantitative High-Throughput drug screen in 47 multiple myeloma cell lines against the NCATS MIPE library collection: OCIMY5_PLB cell viability assay (AID 1918988). Also: nearly all actives have a fitted effect of over 65% in size. A digest of the protocol:
as §3

Assay [20] in a line: Quantitative High-Throughput drug screen in 47 multiple myeloma cell lines against the NCATS MIPE library collection: SKMM1_PLB cell viability assay (AID 1919863). Also: nearly all actives have a fitted effect of over 35% in size. The note with it: SKMM1 myeloma viability, CellTiter-Glo ATP, 48 h; viability: active compounds read low. Put shortly: as §3
A general note: Cellular ATP, detected with luciferase, serves as a proxy for viable cell number.
Potency is read from the fitted curve at half-maximal effect.

For `Nc1ncn([C@H]2C[C@H](O)[C@@H](CO)O2)c(=O)n1`, the Potency result in assay [1], in assay [3], in [4], in assay [5], in [7] and in assay [8] was “inactive” in each case. Moreover, the Potency entry in assay [9] and in assay [10] was “inactive” each time. For the same compound, the Potency is 0.132 µM (active) in assay [2], 0.418 µM (active) in assay [6], 0.187 µM (active) in assay [11] and 8.33 µM (active) in [12].
In the case of `O=c1oc2cc(O)ccc2s1`, the Potency entry in assay [13], in assay [14], in [2], in assay [3], in assay [16] and in assay [5] was “inactive” throughout. For the same compound, the Potency result in assay [7], in assay [9], in [10] and in assay [12] was “inactive” in each case. Besides, the results for the Potency in [15] and in assay [6] were 16.6 µM (active) and 0.935 µM (active), respectively.
`Cc1cc(=O)c2c(O)c3c(O)cc(=O)c4c3c3c(cc(O)c1c23)C(C)(C)C=4O`: the Potency in [13] is 4.69 µM (active); in assay [2], 0.0187 µM (active); in [17], 4.18 µM (active); in assay [3], 6.62 µM (active); in [15] it was 0.372 µM (active); in [4], 2.64 µM (active). For the same compound, the Potency in assay [16] is 0.296 µM (active); in assay [7], 4.18 µM (active); in [8], 5.9 µM (active); in assay [9], 6.62 µM (active); in [10] it was 0.743 µM (active); in assay [18], 13.2 µM (active). The Potency in assay [19] was 8.33 µM (active).
As for `CC(S)C(=O)NCC(=O)O` (stereo unspecified), the Potency result in assay [1], in assay [14], in assay [4], in [16], in assay [7] and in assay [9] was “inactive” each time. Further, the Potency entry in assay [19] and in assay [12] was “inactive” in each case.
Turning to `Oc1ccc(OCc2ccccc2)cc1`, the Potency entry in assay [1], in assay [14], in assay [16], in assay [5], in assay [6] and in [7] was “inactive” throughout. The Potency result in [8], in assay [9], in assay [10] and in assay [12] was “inactive” each time. In addition, the Potency was 5.9 µM (active) in [15], 18.7 µM (active) in [18] and 7.43 µM (active) in assay [20].
As to `CCCCN(CCCC)CCC(O)c1cc2c(Cl)cc(Cl)cc2c2cc(C(F)(F)F)ccc12` (stereo unspecified), the Potency in assay [13] was 20.9 µM (active); in [9], 23.5 µM (active); in assay [19], 11.8 µM (active); in assay [12], 18.7 µM (active). In addition, the Potency entry in [14], in assay [3], in assay [5], in assay [6] and in assay [10] was “inactive” throughout.
`O=C1c2ccccc2-c2n[nH]c3cccc1c23`: the values for the Potency in assay [1] and in assay [6] were 2.96 µM (active) and 14.8 µM (active), respectively. The Potency result in assay [8], in [9] and in assay [12] was “inactive” each time.
For the compound `Nc1cccc2c1CN(C1CCC(=O)NC1=O)C2=O` (stereo unspecified), the Potency result in assay [1], in assay [14], in assay [4], in [18], in assay [19] and in assay [12] was “inactive” each time. Further, the Potency is 0.605 µM (active) in [3], 0.429 µM (active) in [15], 0.171 µM (active) in assay [9] and 0.0382 µM (active) in [11]. The viability in assay [20] was 122%.
With `NCCCCNCCCN`, the Potency in assay [13] was 20.9 µM (active); in assay [2] it was 18.7 µM (active); in assay [3], 3.72 µM (active); in assay [15], 10.5 µM (active); in assay [4], 4.18 µM (active); in assay [16], 18.7 µM (active). Moreover, the Potency is 10.5 µM (active) in assay [5]; 3.32 µM (active) in [6]; 2.96 µM (active) in [7]; 16.6 µM (active) in assay [8]; 9.35 µM (active) in assay [18]; 10.5 µM (active) in [11]. Moreover, the results for the Potency in [19], in [12] and in assay [20] were 14.8 µM (active), 23.5 µM (active) and 20.9 µM (active), respectively.
Take `Clc1ccc(C(Cn2ccnc2)OCc2ccsc2Cl)c(Cl)c1` (stereo unspecified): the Potency in assay [1] was 26.4 µM (active); in assay [14] it was 18.7 µM (active); in [19] it was 26.4 µM (active); in assay [20], 13.2 µM (active). The Potency entry in assay [3] and in assay [18] was “inactive” throughout.
In the case of `CC(C)Oc1ccc2c(=O)c(-c3ccccc3)coc2c1`, the Potency entry in [1], in [16], in assay [7], in [18] and in [12] was “inactive” in each case. For the same compound, the figures for the viability in [17] and in [20] were 387% (active) and 100%, respectively. Further, the Potency in assay [15] was 18.7 µM (active); in [6] it was 13.2 µM (active); in assay [9], 14.8 µM (active).
With `CC(C)[N+]1(C)[C@@H]2CC[C@H]1CC(OC(=O)C(CO)c1ccccc1)C2` (stereo partly specified), the Potency was 14.8 µM (active) in assay [1], 16.6 µM (active) in [14] and 14.8 µM (active) in assay [10]. Also, the Potency entry in assay [3], in assay [4], in assay [5], in assay [6], in assay [7] and in [9] was “inactive” each time. Moreover, the Potency result in [18] and in assay [19] was “inactive” in each case. In [20], the viability is 150%.
